Bioassay records from PubChem.
Compounds with a hit are over-represented: about 1% of the library has one in this group of screens.
SNCA expr inh – SNCA gene expression inhibition. HEK-293 SNCA-luciferase knock-in, luminescence, 24 h. Potency, µM (highest dose often 57.2 µM), hits mostly inhibitors. actives 0.17% (n = 140,000). AID 1671194; note: nearly all actives have a fitted effect of over 45% in size
GPT2 inhibitor – inhibitors of human GPT2 alanine aminotransferase. Recombinant GPT2, coupled pyruvate oxidase/HRP Amplex Red fluorescence. Potency, µM (series often up to 57.7 µM), usual class: inhibitors. Q8TD30. actives 0.25% (n = 100,000); note: nearly all actives have a fitted effect of over 60% in size
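GPT2 10ng/uL, a-KG 250uM, L-Ala 2mM, HEPES pH7.5 + 0.0001% Tween; 30 min RT. Then Amplex mix (PO/HRP/ThPP), 30 min RT dark, fluorescence. AOA 50uM used as positive control.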
SNCA viab count – counter-screen for SNCA expression inhibitors: cell viability; HEK-293-SNCA-luc viability, GF-AFC fluorescence, 24 h; Potency, µM (doses to about 57.1 µM), usual class: cytotoxic; actives 0.12% (n = 150,000); AID 1671193; note: nearly all actives have a fitted effect of over 30% in size
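Cytotoxicity counterscreen: after 24 h compound treatment of genome-edited SNCA-luciferase HEK-293 cells, live-cell protease substrate GF-AFC read by fluorescence after 30 min; activity scaled between DMSO (0%) and medium-only (-100%), curves Hill-fitted.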
IP6K1 inh – inhibitors of human IP6K1; Q92551; IP6K1 kinase, ADP-Glo luminescence, 2 h; hits give low values; activity change, % (series mostly up to about 58 µM); actives 0.81% (n = 140,000); AID 1645851; in the data active = activity change below about -25%
Target sequence (Q92551 whole entry, looked up): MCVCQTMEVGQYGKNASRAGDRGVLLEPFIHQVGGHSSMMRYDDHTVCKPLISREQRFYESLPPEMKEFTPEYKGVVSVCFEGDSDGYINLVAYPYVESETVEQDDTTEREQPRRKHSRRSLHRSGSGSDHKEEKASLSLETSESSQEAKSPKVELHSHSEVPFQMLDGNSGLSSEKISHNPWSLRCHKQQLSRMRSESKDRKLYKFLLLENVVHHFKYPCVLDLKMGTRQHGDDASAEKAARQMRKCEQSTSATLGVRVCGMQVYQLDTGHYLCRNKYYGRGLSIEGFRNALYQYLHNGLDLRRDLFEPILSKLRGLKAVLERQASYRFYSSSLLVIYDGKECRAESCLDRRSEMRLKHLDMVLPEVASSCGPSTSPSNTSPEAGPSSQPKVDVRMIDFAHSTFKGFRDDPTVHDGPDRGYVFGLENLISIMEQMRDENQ
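ADP-Glo luminescence measures ADP made by human IP6K1 during a 2 h RT reaction with ATP/IP6 (mix at 1.3 mM/130 uM); top library doses 57.5 and 19.1 uM final.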
GPT2 conf – confirmation of human GPT2 inhibitors. shares compounds with GPT2 inhibitor. Potency, µM, actives largely listed as inhibitors. actives 90% (n = 95). GPT2 enzyme, coupled Amplex Red pyruvate fluorescence
A number is an active result; n = inactive; u = inconclusive; x = no result shown; ! = repeats disagree; [ ] = remark or other dose. Unless noted, calls come from the whole dose curve; as a rule, active = well fitted curve in the direction sought with a large enough effect; inconclusive = small, poorly fitted or top-dose-only effect, or another doubt; inactive = no such curve, though single readings can be large; an effect the other way counts as inactive or inconclusive.

SMILES	SNCA expr inh	GPT2 inhibitor	SNCA viab count	IP6K1 inh	GPT2 conf
CC(C)CC(=O)OC[C@H]1O[C@@](COC(=O)CC(C)C)(O[C@H]2O[C@H](CO)[C@@H](O)[C@H](O)[C@H]2OC(=O)CC(C)C)[C@@H](OC(=O)CC(C)C)[C@@H]1O	x	n	n	n	x
COc1ccc(CN2CCNc3cnc(Nc4ccccc4)cc3C2)cc1O	n	u	n	n	5
COc1ccc(CCC(=O)N2CCOc3ccc(N4CCCC4)cc3C2)cc1	u	3.2µM	n	n	1.5
Cn1ccc2cc(NCc3nnc(C(=O)N4CCC[C@@H]4CN4CCCC4)n3-c3ccccc3)ccc21	n	u	n	n	u
COc1ccc(-c2ccc3nc(-c4cccc(Cl)c4)oc3c2)c(OC)c1OC	n	u	n	n	2.4
COc1cc(N2CCC(N3CCN(C)CC3)CC2)ccc1Nc1ncnc(Nc2ccccc2S(=O)(=O)C(C)C)n1	u	4.3µM!	u	n	1.5
Cn1ncc2c(C(=O)NCc3cccc(F)c3)cc(-c3ccccc3)nc21	n	u	n	n	x
C[C@@H]1CN(C(=O)c2cc(N3CCOCC3)cc3c2OCCN3C)C[C@H](C)O1	x	x	x	x	4.4
CN1CCN(C)c2cc(Nc3ccc(N4CCOCC4)cc3)ncc2C1	x	x	x	x	7
CN(Cc1ccccc1)Cc1cccc(C(F)(F)F)c1	n	n	n	n	x
COc1ccc(-c2cc(N3CCN(C(=O)c4ccc(C)cc4C)CC3)n[nH]2)cc1	n	n	n	n	x
C#CCNC(=O)c1cc(-c2ccc(C(F)(F)F)cc2)nc2c1cnn2C	x	x	x	n	x
Oc1ccccc1CN1CCNc2cnc(Nc3ccccc3)cc2C1	u	6.3µM	n	n	6.3
CCOc1ccc(Cn2c(CNS(=O)(=O)c3cccc(Cl)c3)nc3cccnc32)cc1	n	x	n	n	x
c1ccc(Nc2cc3c(cn2)NCCN(Cc2ccccn2)C3)cc1	n	n	n	n	3.5
c1ccc(CCN2CCNc3cc(Nc4ccc(N5CCOCC5)cc4)ncc3C2)cc1	n	14µM	u	n	6.3
CN(C)c1ccc2c(c1)CN(C(=O)c1cnn(C)c1)CCO2	n	1µM	n	n	0.69
Cc1noc(C)c1-c1cc2c(cc(C)n2C)c(-c2ccnn2C)n1	n	n	n	n	x
COc1cc(N2CCOCC2)ccc1Nc1ncc(F)c(Nc2ccccc2NS(C)(=O)=O)n1	x	3.2µM	n	n	1.9
COc1cc(N2CCC(C(N)=O)CC2)ccc1Nc1nc(N)c(Cl)c(Nc2ccccc2S(=O)(=O)C(C)C)n1	u	1.4µM	u	x	3.9
COc1cc(N2CCC(O)CC2)ccc1Nc1cc(Nc2ccccc2S(=O)(=O)C(C)C)c2cc[nH]c2n1	u	3.4µM!	u	n	3.4
Cc1cc(Cl)ccc1NC(=O)CCn1ccn2nc3c(c2c1=O)CCCC3	n	n	n	n	x
COc1ccc(NC2CCCN(CC(=O)Nc3ccc(C)cn3)C2)cc1 (centres undefined)	n	u	n	n	5.4
CN1C(=O)C2(CCN(C(=O)NC3CCCCC3)CC2)c2ccccc21	n	n	n	n	x
COc1cc(N2CCOCC2)ccc1Nc1ncc(Cl)c(Nc2ccccc2NS(C)(=O)=O)n1	x	5µM	n	n	1.5
SMILES	SNCA expr inh	GPT2 inhibitor	SNCA viab count	IP6K1 inh	GPT2 conf
N#CC1CCN(C(=O)c2cc(-c3cccs3)c3cccn3n2)CC1	n	n	n	n	x
Cc1nn(-c2ccccc2)c2c1C(C(C)C)N(C1CN(C(=O)c3ccccc3)C1)C2=O (centres undefined)	x	x	x	n	x
C#CCNC(=O)C1CCCN1c1nccc(Nc2ccccc2F)n1 (centres undefined)	n	n	n[12.5 µM]	n	x
CCCn1ncc(N2CCC(C(=O)N(CCCOC)Cc3ccc4c(c3)CCCN4CC)CC2)cc1=O	n	10µM	n	n	1.7
OCCN(CCO)c1nc(N2CCCCC2)c2nc(N(CCO)CCO)nc(N3CCCCC3)c2n1	n	6.3µM!	u	n	1.7
COc1ccc(-c2nnc([C@H]3CCN(C(=O)c4ccccc4)C3)o2)cc1	n	n	u	n	x
CCN(CC)c1ccc(NC(=O)CCn2ccn3nc4c(c3c2=O)CCCC4)c(C)c1	n	u	u	n	1.7
C=CCNC1=C2C[C@@H](C)C[C@H](OC)[C@@H](O)[C@@H](C)C=C(C)[C@H](OC(N)=O)[C@@H](OC)C=CC=C(C)C(=O)NC(=CC1=O)C2=O	u	n	n	x	x
O=C(NC1CCN(c2ccc3nnc(C4CC4)n3n2)CC1)c1ccc(F)cc1	x	x	x	n	x
COc1ccc(NC2CCCN(C(=O)c3ccccc3C(F)(F)F)C2)cc1OC (centres undefined)	n	u	n	n	3.9
CCc1nc(C(N)=O)c(Nc2ccc(N3CCC(N4CCN(C)CC4)CC3)c(OC)c2)nc1NC1CCOCC1	n	8.6µM	u	n	3.1
O=C1Nc2ccccc2CN(Cc2ccc(C(F)(F)F)cc2)C12CCNCC2	n	n	n	n	x
O=C(NC[C@H]1O[C@@H](CO)[C@@H](O)[C@H]1N1CCN(c2ccccc2)CC1)c1cccs1	n	n	n	n	x
Cc1cccc2c1O[C@H]1[C@H](CO)CN(C(=O)CCc3ccccc3)[C@@H]21	x	x	x	n	x
CCOC(=O)c1cnc2ccc(C(=O)OC)cc2c1Nc1ccc(N2CCOCC2)cc1	u	x	u	n	x
COc1cccc(Nc2cnc3ccc(-c4ccccc4OC)nn23)c1	n	u	n	n	x
CC(C)NCC(O)c1cc(O)cc(O)c1 (centres undefined)	n	u	n	n	x
Clc1ccc2c(c1)Nc1ccccc1S2	n	u	n	n	3.4
